PLC-beta3 inh: PLC-beta3 (human) inhibition, primary screen | 370,000 compounds, 0.18% hits | Purified PLC-beta3, fluorogenic substrate, fluorescence | inhibition, % at 12.2 µM; in the data active means inhibition above about 11%;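 further: 0% = median of compound wells on plate and 100% = full blocker control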
PLCg1 inh: blocks human PLC-gamma1 enzyme activity. AID 720700. P19174. purified PLC-gamma1, fluorogenic substrate, fluorescence. inhibition, % at 12.2 µM. 370,000 compounds, 0.84% hits; in the data active means inhibition above about 9.5%
Target sequence (P19174 whole entry, looked up): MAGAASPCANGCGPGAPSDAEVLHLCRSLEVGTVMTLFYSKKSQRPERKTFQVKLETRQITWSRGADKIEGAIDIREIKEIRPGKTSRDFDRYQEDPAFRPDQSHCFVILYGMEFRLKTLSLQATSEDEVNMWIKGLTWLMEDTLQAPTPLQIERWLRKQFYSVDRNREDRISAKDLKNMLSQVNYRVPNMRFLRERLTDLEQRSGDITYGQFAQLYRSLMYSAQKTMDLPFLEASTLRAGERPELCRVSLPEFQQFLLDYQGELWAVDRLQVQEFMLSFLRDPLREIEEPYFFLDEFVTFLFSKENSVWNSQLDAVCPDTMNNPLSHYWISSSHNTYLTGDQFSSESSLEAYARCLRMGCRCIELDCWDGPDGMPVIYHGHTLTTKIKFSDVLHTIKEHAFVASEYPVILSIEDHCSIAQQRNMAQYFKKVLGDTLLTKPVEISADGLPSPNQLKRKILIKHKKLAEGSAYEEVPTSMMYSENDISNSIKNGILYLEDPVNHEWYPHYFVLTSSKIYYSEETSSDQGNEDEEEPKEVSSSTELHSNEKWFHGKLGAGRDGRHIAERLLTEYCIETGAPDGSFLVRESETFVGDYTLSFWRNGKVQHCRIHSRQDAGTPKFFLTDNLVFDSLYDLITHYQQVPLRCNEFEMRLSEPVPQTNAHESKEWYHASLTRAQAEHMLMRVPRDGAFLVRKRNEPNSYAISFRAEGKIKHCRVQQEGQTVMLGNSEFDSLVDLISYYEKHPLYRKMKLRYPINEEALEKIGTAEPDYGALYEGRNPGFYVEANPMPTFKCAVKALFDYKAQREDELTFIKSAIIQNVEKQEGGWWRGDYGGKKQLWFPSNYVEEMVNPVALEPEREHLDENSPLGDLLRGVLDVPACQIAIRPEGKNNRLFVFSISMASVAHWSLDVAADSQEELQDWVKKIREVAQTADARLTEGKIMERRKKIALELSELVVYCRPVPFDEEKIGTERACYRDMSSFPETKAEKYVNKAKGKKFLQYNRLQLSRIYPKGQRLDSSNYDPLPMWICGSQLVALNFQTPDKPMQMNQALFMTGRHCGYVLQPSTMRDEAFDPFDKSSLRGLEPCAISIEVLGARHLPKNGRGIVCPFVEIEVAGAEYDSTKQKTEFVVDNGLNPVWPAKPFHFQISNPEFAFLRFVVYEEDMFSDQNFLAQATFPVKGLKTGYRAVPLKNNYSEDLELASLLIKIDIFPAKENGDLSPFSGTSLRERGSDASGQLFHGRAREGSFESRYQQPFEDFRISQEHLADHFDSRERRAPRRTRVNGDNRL
ADAM10 inh: inhibitors of human ADAM10; inhibition, % at 7 µM; recombinant ADAM10, EDANS/DABCYL FRET peptide cleavage, 3 h; AID 720582; O14672; 370,000 compounds, 0.62% hits;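 active means inhibition above a per-campaign cutoff equal to the mean of compounds falling between control-based bounds plus 3 SD, cut at about 20% in these data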;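 further: 0% = DMSO wells while the 100% control is not disclosed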
ADAM17 inh: inhibitors of human ADAM17; P78536; recombinant ADAM17, EDANS/DABCYL FRET peptide cleavage; inhibition, % at 6.95 µM; 370,000 compounds, 0.83% hits; AID 720648;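 active means inhibition above the mean of compounds lying between control limits plus 3 SD, set per campaign, cut at about 8.5% in these data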;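 further: 0% = DMSO-only wells as the low control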
KLK7 zymogen act: proKLK7 (human) activation, primary screen; P49862; AID 652039; 370,000 compounds, 0.9% hits; activation, % at 7 µM; purified proKLK7, EDANS-DABCYL substrate fluorescence; 100% is mature enzyme control, 0% vehicle;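 active means activation above the mean of all tested compounds plus 3 SD, computed per campaign excluding outliers beyond control limits, cut at about 13% in these data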
HGIII-sPLA2 inh: Blocks human group III sPLA2 activity; Q9NZ20; inhibition, % at 12.2 µM; QFRET BODIPY PC-A2 liposome hydrolysis, fluorescence; AID 743126; 370,000 compounds, 0.56% hits;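 active means inhibition above mean plus 3 SD of compounds lying within the high and low control bounds, cut at about 19% in these data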;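 further: 0% = median of test compound wells and 100% = no enzyme DMSO wells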
ADAM10 ctr: counter-screen for ADAM17 exosite inhibitors: inhibitors of human ADAM10; shares compounds with ADAM17 inh; recombinant ADAM10, EDANS/DABCYL FRET peptide cleavage, 3 h; inhibition, % at 6.95 µM; 2,900 compounds, 47% hits;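 active means mean inhibition over the triplicate runs exceeds the activity threshold set in the earlier primary screen, cut at about 20% in these data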;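 further: 0% = DMSO wells and 100% = marimastat wells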
ADAM17 confirm: confirmation of inhibitors of human ADAM17 | inhibition, % at 6.95 µM | shares compounds with ADAM17 inh | recombinant ADAM17, EDANS/DABCYL QFRET peptide cleavage | 2,900 compounds, 65% hits;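 active means mean inhibition across replicates above the hit cutoff set in the primary screen, cut at about 8.5% in these data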;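 further: 0% = DMSO wells and 100% = marimastat wells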
Numbers without * were called inactive; . = not tested or not shown. This is a sample that favours compounds with a hit; in the whole collection about 3.4% have one here.

SMILES | PLC-beta3 inh | PLCg1 inh | ADAM10 inh | ADAM17 inh | KLK7 zymogen act | HGIII-sPLA2 inh | ADAM10 ctr | ADAM17 confirm
CCc1nc2ccc(C(=O)Nc3ccc4c(c3)OCC(=O)N4)cn2c1N(CC)Cc1cccc(Br)c1 | -85 | -60 | 14 | 9.1* | -5 | -23 | 16 | 12*
Cc1cccc(C)c1OCC(O)CNC(C)c1ccccc1 (stereo unspecified) | 1 | 1 | -10 | -5 | 0 | 8 | . | .
COc1cc(OC)cc(C(=O)NNC(=O)CNC(=O)c2cccs2)c1 | -5 | 8 | 6 | 9.2* | -1 | -1 | 3 | 4
O=C(NNC(=S)NC(=O)c1ccco1)c1ccc(F)cc1 | -6 | -1 | 7 | 1 | 0 | 7 | . | .
CCOC(=O)c1c(C)[nH]c(C)c1C(=O)COC(=O)/C=C/c1ccc(OC(F)F)cc1 | 0 | -1 | 17 | 9.3* | 0 | -42 | 21* | 10*
O=C(Nc1ccc(N2CCCC2)cc1)c1cccc(F)c1 | -3 | 1 | 8 | 18* | 0 | 14 | -3 | 4
O=C1/C(=C/c2cccc([N+](=O)[O-])c2)Oc2cc(O)ccc21 | -10 | -1 | -14 | -2 | 0 | 12 | . | .
Cc1c(NC(=O)c2cccc(NC(=O)c3ccco3)c2)cccc1C(=O)O | 6 | 6 | 6 | 9.0* | 0 | 1 | -7 | -1
COc1ccccc1NC(=O)C(=O)N/N=C(\C)CC(=O)Nc1ccc(OCc2ccccc2)cc1 | -3 | -3 | 4 | 3 | 0 | -13 | . | .
CCOC(=O)C1(C)CCCN1C(=O)c1ccc(C)cc1 (stereo unspecified) | 1 | 0 | 3 | 0 | 0 | -3 | . | .
COC(=O)C1=C(C)N(Cc2ccccc2C(F)(F)F)C(=NCc2ccc(OC)cc2)NC1c1ccc(Cl)cc1 (stereo unspecified) | 2 | 6 | 3 | -1 | 0 | -2 | . | .
COc1cccc(-c2cc(C(=O)NC3CC3)c3ccccc3n2)c1 | -104 | -60 | -4 | 2 | 0 | 5 | . | .
O=C1CC(O)C(Cc2ccccc2)N1 (stereo unspecified) | -2 | 9 | -19 | -5 | 0 | 15 | . | .
Cc1cccc(CN2CCSCCS2(=O)=O)c1 | -1 | -1 | -13 | -4 | 0 | 7 | . | .
O=C(COC(=O)c1ccco1)Nc1ccc2c(c1)OCO2 | -1 | 6 | 2 | 9.6* | 0 | 11 | -10 | -6
COC(=O)C1=C(C)N(Cc2ccc(C(F)(F)F)cc2)C(=NCc2ccc3c(c2)OCO3)NC1c1ccccc1 (stereo unspecified) | 7 | 6 | 10 | 9.6* | 0 | -11 | 10 | 5
CCOc1ccc(N(CC(=O)NCCSc2ccccn2)S(C)(=O)=O)cc1 | 1 | 5 | 6 | 10* | 0 | -5 | -3 | 1
Cc1cc(C)cc(NC(=O)C(=O)NCCc2c[nH]c3ccccc23)c1 | -9 | 3 | 27* | 11* | 0 | -78 | 21* | 11*
O=c1[nH]c(=S)n(-c2ccc(Br)cc2)c2ncccc12 | 4 | 8 | 6 | 11* | 0 | 9 | 20 | 11*
CCOC(=O)[C@]12CCCCC/C=C\1N(CCc1ccc(Cl)cc1)C(=O)[C@H]2CC(=O)NCc1ccccc1 | 2 | 8 | 14 | 11* | 0 | -5 | 25* | 12*
CCOc1cc(C(=O)Nc2cc(OC)cc(OC)c2)ccc1OCC(=O)N1CCOCC1 | -5 | -1 | -1 | -3 | 0 | -3 | . | .
CCOc1ccccc1NC(=O)c1cc(S(=O)(=O)NCc2ccco2)ccc1F | -21 | -5 | 2 | 0 | 1 | -29 | . | .
CCOC(=O)[C@@H]1[C@H]2COc3ccc(Br)cc3[C@H]2N2C(=O)N(c3ccc(Br)cc3)C(=O)[C@]12C | 4 | 0 | 12 | 9.2* | 0 | 3 | 31* | 21*

Bioassay records (PubChem BioAssay)
